# Screening results from PubChem BioAssay.
# HCMV antiviral: qHTS Assay for inhibitors of the human cytomegalovirus (HCMV). HFF cells, HCMV-luciferase reporter, 72 h; hits give low values. activity change, negative = inhibition, % at 57.5 µM. 410,000 tested, 4.5% active. AID 1259415, 2018; in the data active = activity change below about -60%; inconclusive = no clear call, values can overlap the other calls; inactive = above about -39%
#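 Two-dose cell screen: HFF monolayers treated with compounds and infected with luciferase-expressing HCMV at 1 PFU/cell, 72 h at 37C, then lysed for luciferase measurement.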
# VACV Venus inh: qHTS for Stage-Specific Inhibitors of Vaccinia Orthopoxvirus: Venus Reporter Primary qHTS; Vaccinia virus Venus reporter expression, fluorescence; 330,000 tested, 0.46% active; Potency, µM (doses to about 36.5 µM), without a hit: at the highest dose activity change, negative = inhibition, usual class: inhibitors; calls by dose curve; tested in A549 cells; note: potency is the fitted concentration of half-maximal effect; nearly all actives have a fitted effect of over 30% in size
# FMDV antiviral: High Throughput Screening for Foot and Mouth Disease Virus Antivirals. 410,000 tested, 1.2% active. Potency, µM (highest dose often 57.9 µM), inactives show top-dose activity change, negative = inhibition, hits mostly inhibitors. FMDV antiviral cell-based qHTS. AID 1159524, 2015; calls by dose curve; tested in HEK293T cells; note: read-out not given here; potency is the fitted concentration of half-maximal effect; nearly all actives have a fitted effect of over 45% in size
# MARV entry inh: qHTS for inhibitors of binding or entry into cells for Marburg Virus. Marburg virus pseudotyped entry inhibition, cell reporter. 300,000 tested, 1.8% active. Potency, µM (titrated, usually from 37.8 µM), for the others: at the top dose activity change, negative = inhibition, most hits filed as inhibitors; calls by dose curve; tested in HEK293 cells; note: potency is the fitted concentration of half-maximal effect
# LASV entry inh: qHTS for Inhibitors of binding or entry into cells for Lassa Virus | Lassa virus pseudotype entry inhibition, cell reporter | AID 540256, 2011 | Potency, µM (top dose mostly 37.9 µM), for the others: at the highest dose activity change, negative = inhibition, actives largely listed as inhibitors | 300,000 tested, 1.2% active; calls by dose curve; tested in HEK293 cells; note: potency is the fitted concentration of half-maximal effect; nearly all actives have a fitted effect of over 50% in size
# VACV mCherry inh: qHTS for Stage-Specific Inhibitors of Vaccinia Orthopoxvirus: mCherry Reporter Primary qHTS. 310,000 tested, 0.63% active. Vaccinia virus mCherry reporter infection, fluorescence. Potency, µM (doses to about 36.5 µM), inactives show at the top dose activity change, negative = inhibition, most hits filed as inhibitors; calls by dose curve; tested in A549 cells; note: potency is the fitted concentration of half-maximal effect; nearly all actives have a fitted effect of over 35% in size
# Starred values were filed as active, the others as inactive; i = inactive; ? = inconclusive; nt = no result shown; ! = a repeat was not active; [ ] = dose if it differs, or a comment. This is a sample that favours compounds with a hit; in the whole collection about 6.5% have one here. % is set by controls: 0 for no effect and ±100 for the full control effect.
SMILES,HCMV antiviral,VACV Venus inh,FMDV antiviral,MARV entry inh,LASV entry inh,VACV mCherry inh
O=C1C=C2C(=CCOC2O)O1 (configuration not stated),nt,11µM*,14µM*,nt,nt,11µM*
CC1CCC(C(C)C)C(OC(=O)Cn2c(-c3ccc(Cl)cc3)[n+](C)c3ccccc32)C1 (configuration not stated),-100*,11%[7.34 µM],?,nt,nt,2%[7.34 µM]
COc1c(O[C@@H]2O[C@H](CO)[C@@H](O)[C@H](O)[C@H]2O)cc2c(c1OC)-c1ccc(SC)c(=O)cc1C(NC(C)=O)CC2 (some centres not stated),-23,-7%,-24%,nt,nt,-12%
COc1ccc(/C=C/C(=O)NC(=S)NNC(=O)c2ccco2)cc1OC,-19,nt,-14%,nt,nt,nt
CC(=O)C1(O)Cc2c(O)c3c(c(O)c2C(OC2CC(N)C(O)C(C)O2)C1)C(=O)c1c(O)cccc1C3=O (configuration not stated),nt,413%,nt,nt,nt,326%
S=C(Nc1cccc(Cl)c1)N(CCCN1CCCC1)Cc1cccn1Cc1ccc(Cl)cc1,-79*,?,-24%,?,?,?
COc1ccc(NC(=O)c2c(NCc3ccc(OC)c(OC)c3OC)sc3c2CCC3)c(OC)c1,-1,-3%,?,nt,6%[46.1 µM],-15%
CCOc1ccc(NC(=O)c2cccc(OC(=S)N3CCOCC3)c2)cc1,-68*,-17%,-6%,-18%[46.1 µM],0%,-16%
CCCc1ccc(-c2cc(NC(=O)Cc3c(C)[nH]c4ccccc34)ccc2N(C)c2cccnc2)cc1,50,nt,nt,nt,nt,nt
COc1ccc(/C=C2\Sc3ccc(C(=O)NCc4cccnc4)cc3N(C)C2=O)cc1OC,-27,-13%,?,?,?,i
CC(C)=CCCC1(C)C=Cc2c(c(C)cc3c2[nH]c2cc(O)ccc23)O1 (configuration not stated),-104*,-14%,0%,nt,nt,-12%
COc1c(N2CCN(C(=S)NCc3ccccc3)C(C)C2)c(F)cc2c(=O)c(C(=O)O)cn(C3CC3)c12 (configuration not stated),-67*,13µM*,-23%,-23%,11%,nt
CN(C)C(=O)n1nnnc1Cc1ccc(-c2ccccc2)cc1,nt,nt,-17%,nt,nt,nt
COc1ccccc1Nc1ncc(C(=O)N2CCC(C(N)=O)CC2)c2ccccc12,40,nt,13%,19%,2%,nt
O=C(COc1cccc(Cl)c1)Nc1nc(-c2ccc(S(=O)(=O)N3CCOCC3)cc2)cs1,?,-29%,?,?,?,-10%
Cc1cc(C)c2c(CCl)cc(=O)oc2c1,-95*,?,28µM*,?,?,-20%
COc1cc(=O)n2c(c1C(=O)NC(C)c1ccco1)CCN(C(=O)c1cccc(C)c1C)CC2 (configuration not stated),nt,-8%,27%,nt,nt,-12%
CN(C)CCOc1ncnc2c1oc1ccccc12,18,nt,-7%,-3%,18%,nt
O=C(CN1C(=O)S/C(=C\c2ccc(F)cc2)C1=O)Nc1cccc(S(=O)(=O)NCc2ccco2)c1,-98*,-18%,26%,6%[46.1 µM],-27%,-27%
COc1ccc(-n2c(CN3CCN(c4ccccc4)CC3)nc3ccc([N+](=O)[O-])cc3c2=O)c(OC)c1,-79*,-5%,-8%,-15%[46.1 µM],?,-9%
O=C(NC12CC3CC(CC(C3)C1)C2)c1ccc([N+](=O)[O-])o1,-70*,nt,?,nt,nt,nt
Cc1cccc(-c2cc(C(=O)Nc3sc(C)c(C)c3C(N)=O)c3ccccc3n2)c1,2,-9%,0%,?,-23%,i
COc1ccc(NC(=O)CN(C)S(=O)(=O)c2ccc3nc(C)sc3c2)cc1Cl,-69*,-11%,?,-2%[46.1 µM],-2%[46.1 µM],-17%
CCOc1ccc(CCNC(=O)C2CCN(C(=O)N3CC(CC)Oc4ccc(C)cc43)CC2)cc1 (configuration not stated),-21,-22%,28µM*,nt,-17%[46.1 µM],-15%
COc1ccccc1C(=O)Nc1nnc(S(=O)(=O)N2CCCCC2)s1,-73*!,-11%,11%,nt,-15%[46.1 µM],-12%
COC(=O)c1c(NC(=O)c2ccco2)sc2c1CCN(C(C)C)C2,6,nt,?,nt,nt,nt
COc1cccc(NC(=O)CSC2=C(C#N)[C@H](c3ccco3)C3=C(CCCC3=O)N2)c1,nt,nt,nt,-7%,nt,nt
CCN(C(=O)CSc1nnc(-c2cc(OC)c(OC)c(OC)c2)o1)c1ccccc1,-19,-7%,0%,-4%[46.1 µM],13%[46.1 µM],-10%
CCCCCCCCCCCCCCCC(O)C[N+](C)(C)CCO (configuration not stated),?,-23%,-14%,26%,1%,11%
